Assay [1] can be described thus: binders of probe aFSTL3 on microarray, primary screen, stem cell growth factor project, biochemical, small-molecule microarray, fluorescence 635/667 (AID 1064).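 Also: measures binding of the biotinylated anti-FSTL3 antibody to printed compounds.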 Conditions: higher = more signal.
Assay [2] can be described thus: binders from COS7 lysate, DM2A8 probe, primary screen, torsin A project, cell lysate, small-molecule microarray, fluorescence 635/667 (AID 1065). Conditions: higher = more signal, COS7 lysate expressing mutant human TOR1A.
Assay [3] in a line: binders of probe aFGF2 on microarray, primary screen, stem cell growth factor project, biochemical, small-molecule microarray, fluorescence 635/667 (AID 1067).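 Also: measures binding of biotinylated aFGF2 protein to printed compounds on slides; z-score merges feature fluorescence and signal-to-noise across triplicate slides.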 Conditions: higher = more signal.
Assay [4] is described as follows: binders of probe aFGF10 on microarray, primary screen, stem cell growth factor project, biochemical, small-molecule microarray, fluorescence 635/667 (AID 1071).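 Also: score merges 667 nm spot intensity and signal to noise from triplicate slides.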 Conditions: higher = more signal.
For assay [5], the target named is Neurogenic locus notch homolog protein 2 (Homo sapiens) (UniProt Q04721). Description: Notch2 binders on small-molecule microarrays, primary screen, biochemical, small-molecule microarray, 635 nm fluorescence, stem cell growth factors (AID 1073). Conditions: Notch2 binding, higher = more signal.
Chain of Neurogenic locus notch homolog protein 2 (Homo sapiens) (Q04721 whole entry, looked up, canonical isoform): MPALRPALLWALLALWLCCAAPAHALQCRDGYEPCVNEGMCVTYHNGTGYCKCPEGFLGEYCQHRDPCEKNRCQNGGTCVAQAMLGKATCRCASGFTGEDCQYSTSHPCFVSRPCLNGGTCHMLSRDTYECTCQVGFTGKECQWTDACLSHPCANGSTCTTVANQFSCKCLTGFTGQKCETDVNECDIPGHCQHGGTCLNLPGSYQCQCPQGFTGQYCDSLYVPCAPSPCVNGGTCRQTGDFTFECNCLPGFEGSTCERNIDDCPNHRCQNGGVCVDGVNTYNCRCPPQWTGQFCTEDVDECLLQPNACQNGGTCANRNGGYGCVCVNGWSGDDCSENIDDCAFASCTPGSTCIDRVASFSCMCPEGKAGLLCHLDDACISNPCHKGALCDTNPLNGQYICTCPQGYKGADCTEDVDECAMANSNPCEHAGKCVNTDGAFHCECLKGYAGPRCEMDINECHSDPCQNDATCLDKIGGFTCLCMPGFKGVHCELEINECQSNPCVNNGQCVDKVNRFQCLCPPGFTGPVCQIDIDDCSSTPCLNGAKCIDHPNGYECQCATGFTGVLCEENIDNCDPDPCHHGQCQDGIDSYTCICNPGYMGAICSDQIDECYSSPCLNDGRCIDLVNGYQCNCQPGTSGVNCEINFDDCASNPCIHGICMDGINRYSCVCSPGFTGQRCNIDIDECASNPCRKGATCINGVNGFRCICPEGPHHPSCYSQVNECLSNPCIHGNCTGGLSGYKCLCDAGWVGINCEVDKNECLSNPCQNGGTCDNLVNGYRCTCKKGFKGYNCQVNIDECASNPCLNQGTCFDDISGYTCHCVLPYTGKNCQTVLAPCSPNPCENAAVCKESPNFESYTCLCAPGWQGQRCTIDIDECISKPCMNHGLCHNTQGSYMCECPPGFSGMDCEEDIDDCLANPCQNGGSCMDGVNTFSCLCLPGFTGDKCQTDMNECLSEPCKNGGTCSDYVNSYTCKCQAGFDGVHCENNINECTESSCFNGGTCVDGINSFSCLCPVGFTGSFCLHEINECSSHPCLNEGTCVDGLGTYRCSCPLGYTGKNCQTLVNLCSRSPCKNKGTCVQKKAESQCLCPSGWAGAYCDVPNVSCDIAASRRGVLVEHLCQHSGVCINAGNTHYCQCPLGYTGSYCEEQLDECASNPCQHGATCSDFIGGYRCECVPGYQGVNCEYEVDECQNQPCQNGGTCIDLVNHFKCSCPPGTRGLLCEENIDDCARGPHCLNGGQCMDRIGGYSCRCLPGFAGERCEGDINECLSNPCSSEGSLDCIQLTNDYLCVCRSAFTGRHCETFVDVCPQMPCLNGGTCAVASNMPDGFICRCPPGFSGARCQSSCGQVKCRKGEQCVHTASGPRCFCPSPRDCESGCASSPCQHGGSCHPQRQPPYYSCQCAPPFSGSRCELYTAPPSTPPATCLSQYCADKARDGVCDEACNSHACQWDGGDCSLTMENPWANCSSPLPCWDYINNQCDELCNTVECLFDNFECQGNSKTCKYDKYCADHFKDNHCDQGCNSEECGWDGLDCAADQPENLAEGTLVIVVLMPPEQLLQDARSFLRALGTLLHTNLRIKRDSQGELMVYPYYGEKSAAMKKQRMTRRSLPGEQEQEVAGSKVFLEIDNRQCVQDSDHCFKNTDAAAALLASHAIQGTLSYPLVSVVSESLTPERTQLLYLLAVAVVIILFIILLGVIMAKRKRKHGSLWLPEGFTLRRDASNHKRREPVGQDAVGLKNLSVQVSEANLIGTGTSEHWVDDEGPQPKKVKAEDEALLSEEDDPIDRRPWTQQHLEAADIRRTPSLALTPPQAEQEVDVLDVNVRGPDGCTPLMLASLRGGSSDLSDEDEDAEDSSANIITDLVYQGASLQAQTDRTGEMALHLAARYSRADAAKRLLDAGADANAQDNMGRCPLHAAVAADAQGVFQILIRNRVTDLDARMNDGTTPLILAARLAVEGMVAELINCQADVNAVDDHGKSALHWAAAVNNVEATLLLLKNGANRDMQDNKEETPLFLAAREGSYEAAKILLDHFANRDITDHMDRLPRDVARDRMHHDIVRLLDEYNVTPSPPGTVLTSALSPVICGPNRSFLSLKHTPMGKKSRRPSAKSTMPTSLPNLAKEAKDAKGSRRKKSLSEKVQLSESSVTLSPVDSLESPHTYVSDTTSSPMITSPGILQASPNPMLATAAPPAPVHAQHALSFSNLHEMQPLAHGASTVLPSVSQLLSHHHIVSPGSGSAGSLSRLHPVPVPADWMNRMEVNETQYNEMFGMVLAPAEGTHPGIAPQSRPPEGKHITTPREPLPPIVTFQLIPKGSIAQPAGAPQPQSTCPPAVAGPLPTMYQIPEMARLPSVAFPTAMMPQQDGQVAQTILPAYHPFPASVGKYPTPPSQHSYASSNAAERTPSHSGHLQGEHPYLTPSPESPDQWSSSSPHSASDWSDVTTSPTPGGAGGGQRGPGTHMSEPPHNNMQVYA
Assay [6] deals with Pro-neuregulin-1, membrane-bound isoform (Homo sapiens) (UniProt Q02297). Briefly: NRG1 binders on small-molecule microarrays, primary screen, psychiatric disease protein project, biochemical, small-molecule microarray, fluorescence 635/667 (AID 1075).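 Also: score combines 667 nm spot fluorescence with signal to noise.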 Conditions: NRG1 binding, 635 nm fluorescence, higher = more signal.
Chain of Pro-neuregulin-1, membrane-bound isoform (Homo sapiens) (Q02297 whole entry, looked up, the tested form may be a part, canonical isoform): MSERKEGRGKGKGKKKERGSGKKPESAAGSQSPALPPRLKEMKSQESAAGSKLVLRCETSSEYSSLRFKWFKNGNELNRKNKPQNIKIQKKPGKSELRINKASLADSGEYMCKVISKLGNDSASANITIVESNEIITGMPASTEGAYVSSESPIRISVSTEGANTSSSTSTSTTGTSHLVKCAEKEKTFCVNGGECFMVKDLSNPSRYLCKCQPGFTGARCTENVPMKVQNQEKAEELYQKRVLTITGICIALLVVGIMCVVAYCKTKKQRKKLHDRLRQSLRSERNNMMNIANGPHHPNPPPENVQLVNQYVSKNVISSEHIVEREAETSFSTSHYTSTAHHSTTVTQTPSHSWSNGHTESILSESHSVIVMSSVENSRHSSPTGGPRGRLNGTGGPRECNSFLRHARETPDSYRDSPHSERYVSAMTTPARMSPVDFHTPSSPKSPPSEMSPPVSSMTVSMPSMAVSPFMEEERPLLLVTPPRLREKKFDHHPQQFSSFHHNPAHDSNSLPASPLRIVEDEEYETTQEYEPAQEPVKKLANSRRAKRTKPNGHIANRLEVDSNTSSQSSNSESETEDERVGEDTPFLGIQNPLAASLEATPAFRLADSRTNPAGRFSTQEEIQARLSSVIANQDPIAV
Assay [7] has as its system Neuregulin-1 EGF-like domain. Description: binders of neuregulin-1 EGF-like domain, primary screen, biochemical, small-molecule microarray, 635 nm fluorescence (AID 1081).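 Also: binding of the protein to compounds printed on small-molecule microarray slides.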 Conditions: small-molecule microarray binding, higher = more signal.
The nature of assay [8]: FRG1 promoter luciferase signal modulators, primary screen, FRG1 inhibition for FSHD, cell-based, C2C12 myotubes, firefly/Renilla luciferase, luminescence (AID 1084). The conditions noted are these: higher = more signal, called active from +8 up or from −8 down.
The nature of assay [9]: binders of probe aFST on microarray, primary screen, stem cell growth factor project, biochemical, small-molecule microarray, fluorescence 635/667 (AID 1086).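 Also: score merges 667 nm fluorescence with signal-to-noise of each printed compound spot.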 The conditions noted are these: higher = more signal.
Assay [10] is described as follows: binders of probe aHhip on microarray, primary screen, stem cell growth factor project, biochemical, small-molecule microarray, fluorescence 635/667 (AID 1087).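 Also: score merges spot fluorescence at 667nm with spot signal to noise ratio.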 The conditions noted are these: higher = more signal.
Assay [11] has as its system PRMT1 (protein arginine N-methyltransferase 1). Description: PRMT1 binders on small-molecule microarrays, primary screen, biochemical, small-molecule microarray, 635 nm fluorescence (AID 1088).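 Also: binding of Prmt1 protein to compounds spotted on small-molecule microarray slides.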 Conditions: small-molecule microarray binding, higher = more signal.
Assay [12] in a line: yeast growth modulation, basal conditions, primary screen, YJM789 clinical isolate, OD600, 24 h (AID 1089).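 Also: growth of clinical yeast isolate S. cerevisiae YJM 789 seeded 1000 cells per well; test concentration not given here.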 Conditions: S. cerevisiae YJM789 growth, higher = more signal, called active from +8 up or from −8 down.
Assay [13] is described as follows: fission yeast growth modulation, primary screen, strain 972, OD600, 24 h, no modulator (AID 1090).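 Also: basal condition with compound alone and no growth modifier present; test concentration not given here.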 Conditions: S. pombe 972 growth, higher = more signal, called active from +8 up or from −8 down.
Assay [14] can be described thus: S. cerevisiae growth modulation with rapamycin, primary screen, strain BY4716, OD600, 96 h (AID 1091). Also: test concentration not given here. The conditions noted are these: higher = more signal, called active from +8 up or from −8 down.
For assay [15], the target named is Torsin-1A-interacting protein 2 (Homo sapiens) (UniProt Q8NFQ8). Briefly: LULL1 binders on small-molecule microarray, primary screen, cell lysate, human LULL1 lysate, 635/667 nm fluorescence (AID 1092).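 Also: probe is lysate of COS7 cells overexpressing human LULL1; score merges per-feature 667 nm fluorescence with signal-to-noise.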 The conditions noted are these: hLULL1 lysate binding, 635 nm fluorescence, higher = more signal.
Chain of Torsin-1A-interacting protein 2 (Homo sapiens) (Q8NFQ8 whole entry, looked up): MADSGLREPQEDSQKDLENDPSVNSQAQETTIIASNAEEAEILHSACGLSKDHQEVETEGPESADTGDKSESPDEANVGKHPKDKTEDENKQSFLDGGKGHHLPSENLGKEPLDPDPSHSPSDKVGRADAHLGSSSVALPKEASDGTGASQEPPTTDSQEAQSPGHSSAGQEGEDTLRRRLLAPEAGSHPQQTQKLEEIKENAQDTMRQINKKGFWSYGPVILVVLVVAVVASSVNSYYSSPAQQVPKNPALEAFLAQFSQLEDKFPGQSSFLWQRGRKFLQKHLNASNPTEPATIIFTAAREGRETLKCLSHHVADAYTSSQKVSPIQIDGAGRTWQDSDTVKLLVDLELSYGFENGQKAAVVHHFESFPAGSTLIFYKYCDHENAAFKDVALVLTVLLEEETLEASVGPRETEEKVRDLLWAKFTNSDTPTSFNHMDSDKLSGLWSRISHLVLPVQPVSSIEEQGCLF
A short description of assay [16]: E. coli growth modulation, two-sided OD650, primary screen, E. coli filamentation project, strain DRC41, 24 h (AID 1093).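 Also: MC1000 strain lacking acrAB efflux and sulA so SOS filamentation is blocked; test concentration not given here.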 Conditions: OD650, 24 h, higher = more signal, called active from +8 up or from −8 down.
A short description of assay [17]: small-molecule microarray binders of probe aLefty2, primary screen, biochemical, biotinylated probe, 635/667 nm fluorescence (AID 1094).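 Also: score merges spot fluorescence near 667 nm with spot signal-to-noise ratio.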 The conditions noted are these: higher = more signal.
Assay [18] deals with Noggin (protein binding on small-molecule microarray). Briefly: Noggin binders on small-molecule microarray, primary screen, biochemical, 635/667 nm fluorescence (AID 1095).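 Also: score merges 667 nm feature fluorescence with signal to noise over triplicate slides.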 Conditions: 635 nm fluorescence, higher = more signal.
Assay [19] deals with Neurogenic locus notch homolog protein 3 (Homo sapiens) (UniProt Q9UM47). Briefly: NOTCH3 binders on small-molecule microarray, primary screen, biochemical, 635/667 nm fluorescence (AID 1096). The conditions noted are these: NOTCH3 binding, 635 nm fluorescence, higher = more signal.
Assay [20] can be described thus: small-molecule microarray binders of probe aEGFR, primary screen, biochemical, biotinylated probe, 635/667 nm fluorescence (AID 1097).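 Also: probe is a biotinylated anti-EGFR antibody binding compounds printed on slides; score combines fluorescence near 667 nm and signal to noise of each spot.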 The conditions noted are these: higher = more signal.

The source made the active and inactive calls.

Consider `COc1ccc([Si](C)(C)[C@@H]2[C@@H](CC(=O)N3CCC[C@H]3CO)O[C@]3(C(=O)N(c4ccccc4)c4ccccc43)[C@H]2C)cc1`, for which the composite z-score in assay [1] is -0.527; in assay [2], 0.411; in assay [3], -0.122; in [4], 0.713; in assay [5], 0.907; in assay [6] it was 0.0499. The composite z-score is 1.11 in assay [7]; 0.552 in [9]; 0.21 in assay [10]; 1.54 in assay [11]; 2.37 in [15]; -0.256 in [17]. Moreover, the composite z-score in assay [18] came out at 0.999; in assay [19] it was 1.03; in assay [20], 0.0436. Besides, the z-score in [8] is -1.24 (inactive); in assay [12], -1.57 (inactive); in assay [13], -0.589 (inactive); in [14] it was -1.79 (inactive); in assay [16] it was 2.79 (inactive).

With `O=C(NCCN1CCOCC1)[C@@H]1c2ccccc2C(=O)N(C2CCCCC2)[C@H]1c1ccc(CO)cc1`, the composite z-score is 0.64 in assay [1]; -0.324 in assay [2]; -0.0616 in assay [3]; -0.413 in assay [4]; -0.194 in assay [5]; 0.96 in [6]. The composite z-score is 0.872 in assay [7]; 0.106 in assay [9]; -0.271 in assay [10]; 0.403 in assay [11]; 2.35 in assay [15]; -0.0042 in assay [17]. Also, the composite z-score is -0.562 in assay [18], -0.565 in [19] and -0.2 in assay [20]. Moreover, the z-score is -0.658 (inactive) in assay [8]; -0.166 (inactive) in assay [12]; -0.556 (inactive) in [13]; 0.0989 (inactive) in assay [14]; -0.0985 (inactive) in assay [16].

On to `C=C(CCCC)/C(=C/C[C@@H](OC(=O)c1ccncc1)c1ccc(OCCO)cc1)c1cc(C(=O)OC)ccc1OC`, for which the composite z-score is -0.356 in [1]; 0.807 in [2]; -0.129 in [3]; 0.63 in assay [4]; -0.0009 in assay [5]; 0.382 in assay [6]. The composite z-score in assay [7] was 1.01; in assay [9], -0.0132; in [10] it was -0.217; in assay [11], 1.53; in assay [15] it was 1.66; in [17], -0.166. Moreover, the composite z-score in [18] was 0.874; in assay [19] it was 0.975; in [20] it was -0.12. The z-score is 5.07 (inactive) in [8]; 0.594 (inactive) in assay [12]; 0.199 (inactive) in [13]; 0.279 (inactive) in [14]; 0.22 (inactive) in assay [16].

With `O=C1NC(=O)C2C1C=CC(C(O)c1cc(C(F)(F)F)cc(C(F)(F)F)c1)N2Nc1ccccn1` (stereo not given), the composite z-score in assay [1] is -0.119; in assay [2], 0.134; in assay [3] it was -0.0524; in assay [4], 0.121; in assay [5], 0.312; in [6] it was 0.969. For the same molecule, the composite z-score in assay [7] is 1.03; in assay [9], 0.138; in assay [10], -0.0726; in [11] it was 0.463; in assay [15], 1.21; in assay [17], 0.05. Besides, the composite z-score in [18] was 0.159; in assay [19], 0.429; in assay [20], -0.129. Moreover, the z-score in assay [8] is 0.589 (inactive); in assay [12] it was 0.307 (inactive); in [13], 1.19 (inactive); in assay [14], -0.697 (inactive); in assay [16], -1.02 (inactive).

Consider `CC(C)[Si]1(C(C)C)O[C@@H](c2ccccc2)c2cc(-c3ccc(-c4ccc(Cl)c(Cl)c4)o3)nc(-c3ccccc3)c21`, for which the composite z-score in assay [1] was -0.104; in [2], 0.291; in assay [3], -0.0953; in [4], -0.0933; in assay [5], -0.0802; in [6], 0.398. For the same molecule, the composite z-score in assay [7] was -0.39; in [9], 0.0481; in assay [10] it was -0.0645; in assay [11], 0.985; in [15] it was 1.22; in assay [17] it was -0.0809. For the same molecule, the values for the composite z-score in assay [18], in assay [19] and in [20] were -0.262, 0.123 and -0.108, respectively. Besides, the z-score in [8] was 0.97 (inactive); in [12] it was -0.585 (inactive); in [13], -0.764 (inactive); in [14], 0.167 (inactive); in [16], -1.22 (inactive).

Take `CN(C)CCCC[C@@H]1NC(=O)[C@@H]2C[C@H](C(=O)NCCCCCCN)[C@H](c3cccc(OCCO)c3)N2C1=O`: the composite z-score worked out at 1.58 in assay [1]; 2.15 in assay [2]; 0.044 in [3]; 0.973 in [4]; 1.57 in assay [5]; 2.24 in [6]. The composite z-score in assay [7] is 1.42; in [9], 0.88; in [10], -0.103; in assay [11] it was 1.53; in assay [15], 3.25; in assay [17] it was 1.03. In addition, the results for the composite z-score in assay [18], in assay [19] and in [20] were 0.612, 0.395 and 0.54, respectively. The z-score is 0.0194 (inactive) in [8]; -0.968 (inactive) in [12]; -4.9 (inactive) in [13]; -0.883 (inactive) in assay [14]; 0.26 (inactive) in assay [16].

As for `COC(=O)[C@@]1(Cc2ccccc2)[C@H]2c3cc(C(=O)N(C)C)n(Cc4ccsc4Br)c3C[C@H]2CN1C(=O)c1ccccc1`, the composite z-score in [1] was 0.102; in assay [2], 0.106; in assay [3], 0.215; in assay [4], 0.746; in assay [5], 1.61; in [6], 0.823. The composite z-score in assay [7] was 1.12; in assay [9], 1.67; in [10], -0.113; in [11] it was -0.481; in assay [15] it was 3.32; in assay [17] it was 0.313. Besides, the composite z-score in assay [18] was determined as 0.0244; in [19] it was 1.05; in assay [20] it was 0.196. Besides, the z-score was 0.332 (inactive) in assay [8]; 1.04 (inactive) in assay [12]; 1.17 (inactive) in assay [13]; 2.66 (inactive) in [14]; 0.166 (inactive) in [16].

Turning to `COC(=O)[C@@]1(Cc2ccccc2)N=C(c2ccc(OCCCO)cc2)O[C@H]1c1ccccc1`, the composite z-score is 0.348 in assay [1]; 0.0099 in assay [2]; 0.0243 in assay [3]; 0.531 in assay [4]; -0.165 in [5]; 1.5 in assay [6]. For the same molecule, the composite z-score in assay [7] is 0.939; in assay [9], -0.053; in assay [10] it was -0.169; in [11] it was 1.31; in assay [15], 2.05; in [17], 0.116. Further, the composite z-score in [18] was 0.0302; in assay [19], 0.107; in assay [20], -0.123. Besides, the z-score in [8] was -2.3 (inactive); in [12] it was -0.774 (inactive); in assay [13], -1.99 (inactive); in assay [14], 3.21 (inactive); in assay [16] it was 1.55 (inactive).

`CC1CC/C=C\[C@H]2OC34C=CCN(C(C)(C)C)C(=O)[C@H]3N(C(C)CO)C(=O)[C@@H]4C2C(=O)O1` (stereo not given in full): the composite z-score is 0.101 in assay [1]; -0.702 in assay [2]; -0.128 in [3]; -0.414 in [4]; -1.04 in [5]; -0.486 in assay [6]. Also, the composite z-score in assay [7] is 0.061; in assay [9], -0.39; in assay [10], -0.0296; in [11], -0.282; in assay [15], -0.656; in assay [17], -0.207. The composite z-score in assay [18] is 0.0449; in [19] it was -0.454; in assay [20] it was -0.27. Besides, the z-score is -0.486 (inactive) in [8]; 0.214 (inactive) in assay [12]; -0.538 (inactive) in [13]; -0.0168 (inactive) in assay [14]; -0.434 (inactive) in [16].

These data come from PubChem BioAssay.
